Assay outcomes as filed in PubChem BioAssay.
TcdB GH inh = TcdB glycohydrolase inhibitors, primary screen, biochemical, single point, plate reader; Toxin B (Clostridioides difficile), P18177; inhibition, % at 9.99 µM; TcdB glycohydrolase enzymatic assay; actives 0.24% (n = 350,000); in the data active means inhibition above about 10%
Target sequence (P18177 whole entry, looked up): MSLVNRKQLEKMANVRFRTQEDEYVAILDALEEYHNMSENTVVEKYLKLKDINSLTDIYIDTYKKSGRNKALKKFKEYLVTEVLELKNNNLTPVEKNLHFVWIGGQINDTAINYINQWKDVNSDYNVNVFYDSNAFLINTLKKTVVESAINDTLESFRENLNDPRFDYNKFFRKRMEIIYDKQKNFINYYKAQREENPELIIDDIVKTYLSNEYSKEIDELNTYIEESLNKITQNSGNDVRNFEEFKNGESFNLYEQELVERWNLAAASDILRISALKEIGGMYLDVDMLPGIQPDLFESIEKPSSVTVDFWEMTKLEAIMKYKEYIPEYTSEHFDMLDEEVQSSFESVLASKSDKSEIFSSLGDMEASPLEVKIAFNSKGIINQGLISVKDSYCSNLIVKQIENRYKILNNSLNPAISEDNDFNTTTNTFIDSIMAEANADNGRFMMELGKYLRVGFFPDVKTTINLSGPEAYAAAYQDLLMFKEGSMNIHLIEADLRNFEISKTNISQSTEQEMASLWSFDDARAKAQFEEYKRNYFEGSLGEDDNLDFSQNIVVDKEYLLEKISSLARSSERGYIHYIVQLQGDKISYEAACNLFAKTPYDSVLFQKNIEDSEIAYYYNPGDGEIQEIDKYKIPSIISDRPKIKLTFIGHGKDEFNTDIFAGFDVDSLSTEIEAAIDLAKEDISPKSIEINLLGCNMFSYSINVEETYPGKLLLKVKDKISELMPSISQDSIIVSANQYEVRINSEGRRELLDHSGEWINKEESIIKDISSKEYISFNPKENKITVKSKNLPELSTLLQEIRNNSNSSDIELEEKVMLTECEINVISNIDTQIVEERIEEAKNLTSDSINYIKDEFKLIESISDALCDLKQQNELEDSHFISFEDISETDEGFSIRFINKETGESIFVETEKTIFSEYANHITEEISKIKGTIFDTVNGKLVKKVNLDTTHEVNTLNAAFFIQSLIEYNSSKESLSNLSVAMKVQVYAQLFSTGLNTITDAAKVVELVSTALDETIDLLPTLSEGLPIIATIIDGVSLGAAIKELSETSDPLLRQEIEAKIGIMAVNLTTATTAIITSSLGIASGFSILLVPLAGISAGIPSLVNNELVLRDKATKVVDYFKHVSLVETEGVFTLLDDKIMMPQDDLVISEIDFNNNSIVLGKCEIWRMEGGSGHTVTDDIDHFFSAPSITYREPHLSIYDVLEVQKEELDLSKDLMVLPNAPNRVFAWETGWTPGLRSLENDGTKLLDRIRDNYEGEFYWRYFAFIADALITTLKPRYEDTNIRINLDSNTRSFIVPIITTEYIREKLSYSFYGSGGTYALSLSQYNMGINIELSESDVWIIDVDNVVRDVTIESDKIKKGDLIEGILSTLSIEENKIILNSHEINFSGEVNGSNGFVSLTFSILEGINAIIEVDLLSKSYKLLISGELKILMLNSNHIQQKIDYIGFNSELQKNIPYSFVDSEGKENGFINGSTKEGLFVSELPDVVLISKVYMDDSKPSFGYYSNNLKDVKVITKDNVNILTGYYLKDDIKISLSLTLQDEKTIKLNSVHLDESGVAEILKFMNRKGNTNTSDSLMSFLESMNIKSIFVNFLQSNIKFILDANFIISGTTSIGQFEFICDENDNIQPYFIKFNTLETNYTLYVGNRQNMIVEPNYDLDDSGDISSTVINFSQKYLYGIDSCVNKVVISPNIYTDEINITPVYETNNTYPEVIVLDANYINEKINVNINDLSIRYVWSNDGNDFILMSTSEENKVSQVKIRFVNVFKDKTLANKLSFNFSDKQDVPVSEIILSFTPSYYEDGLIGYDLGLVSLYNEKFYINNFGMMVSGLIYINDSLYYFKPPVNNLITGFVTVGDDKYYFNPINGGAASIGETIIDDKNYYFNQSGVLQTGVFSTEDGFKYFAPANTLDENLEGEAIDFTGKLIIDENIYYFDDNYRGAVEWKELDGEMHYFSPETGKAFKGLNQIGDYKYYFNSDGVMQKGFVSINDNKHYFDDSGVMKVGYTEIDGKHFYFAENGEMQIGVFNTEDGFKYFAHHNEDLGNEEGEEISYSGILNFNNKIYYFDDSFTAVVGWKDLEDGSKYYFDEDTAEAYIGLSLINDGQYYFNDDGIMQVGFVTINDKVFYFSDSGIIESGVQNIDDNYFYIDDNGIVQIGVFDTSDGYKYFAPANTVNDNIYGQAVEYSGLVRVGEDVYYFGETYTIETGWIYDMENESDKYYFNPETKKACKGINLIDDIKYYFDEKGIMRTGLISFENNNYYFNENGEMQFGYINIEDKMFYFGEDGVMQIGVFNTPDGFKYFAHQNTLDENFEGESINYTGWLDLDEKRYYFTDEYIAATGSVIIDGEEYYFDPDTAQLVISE
Anthrax LF prot = Bacillus anthracis LF protease inhibitors, primary screen, biochemical, multiplex microsphere, MLPCN library. multiplex microsphere protease cleavage assay. inhibition, % at 10 µM. actives 0.12% (n = 360,000). Lethal factor (Bacillus anthracis), P15917
BoNT A protease = BoNT/A light chain protease inhibitors, primary screen, biochemical, flow cytometry, MLPCN library; multiplex microsphere protease substrate cleavage; actives 0.17% (n = 360,000); inhibition, % at 10 µM
BoNT F protease = BoNT/F light chain protease inhibitors, primary screen, biochemical, flow cytometry, MLPCN library; Multiplex microsphere protease cleavage assay; inhibition, % at 10 µM; actives 0.22% (n = 360,000); AID 588497, 2011; in the data active means inhibition above about 35%, passing the limit was not always enough; inconclusive means no clear call, values can overlap the other calls
Autofluor counter = compound fluorescence in toxin protease inhibitor counterscreen; compound autofluorescence counterscreen, microsphere flow cytometry; hits give high values; fluorescence intensity (no concentration beside the values); actives 3.1% (n = 360,000); AID 624483; in the data active means fluorescence intensity above about 16000; inconclusive means no clear call, values can overlap the other calls
Each line names hits and unclear results; the compound was inactive in the other large screens. The full list was thinned out, with hits kept by preference. Unless noted, no stated cut-off is given here; in the data, active means inhibition above about 30%; inconclusive means no clear call, values can overlap the other calls; inactive means below that.

CCn1c(SCC(=O)NC2CCCCC2)nnc1-c1cc2cccc(OC)c2o1	none (no result: TcdB GH inh)
COCCNC(=O)C(C)Oc1ccccc1 (stereo unspecified)	none
COc1ccccc1-c1ccc2c(c1)[C@H]1[C@H](CCN1C(=O)C1CCOCC1)[C@H](CO)N2	none (no result: Anthrax LF prot, BoNT A protease, BoNT F protease, Autofluor counter)
COC(=O)c1cn(C(=O)c2ccc(C)cc2)c2ccccc12	none
COc1ccccc1-n1c(SCC(=O)O)nc2c(sc(=S)n2-c2ccc(Cl)c(C)c2)c1=O	TcdB GH inh 13
CCn1c(SCC(=O)NCc2cccs2)nnc1-c1cccs1	Autofluor counter 23563
Cc1ccc(C)c(-n2c(-c3ccc4c(c3)OCO4)n[nH]c2=S)c1	BoNT A protease inconclusive, Autofluor counter 23573 (no result: TcdB GH inh)
N#CCSc1nc2c(sc(=S)n2Cc2ccco2)c(=O)n1-c1ccc(F)cc1	Autofluor counter 21835 (no result: TcdB GH inh)
COc1ccc(S(=O)(=O)N(C)C[C@H]2Oc3c(NC(=O)NC(C)C)cccc3C(=O)N([C@H](C)CO)C[C@H]2C)cc1	none (no result: Anthrax LF prot, BoNT A protease, BoNT F protease, Autofluor counter)
O=C(OCc1ccccc1)Oc1cncc(C(=O)O)c1	Autofluor counter 16938
CCCc1cn(CC[C@H]2CC[C@H](NS(=O)(=O)c3ccc(-c4ccccc4)cc3)[C@@H](CO)O2)nn1	none (no result: Anthrax LF prot, BoNT A protease, BoNT F protease, Autofluor counter)
CCCNC(=O)Nc1ccc2c(c1)C(=O)N(C)C[C@H](OC)[C@H](C)CN(C)[C@H](C)CO2	none (no result: Anthrax LF prot, BoNT A protease, BoNT F protease, Autofluor counter)
O=C(Nc1cc(F)ccc1F)N[C@@H]1CC[C@H](CCn2cc(C3CCCC3)nn2)O[C@H]1CO	none (no result: Anthrax LF prot, BoNT A protease, BoNT F protease, Autofluor counter)
CC(NC(=O)OCc1ccccc1)C(=O)NCC1CCCO1 (stereo unspecified)	Autofluor counter 22834 (no result: TcdB GH inh)
O=S(=O)(Cc1ccccc1)N1[C@H](CO)[C@@H](c2ccccc2)C12CN(CCC(F)(F)F)C2	none (no result: Anthrax LF prot, BoNT A protease, BoNT F protease, Autofluor counter)
COC(=O)c1sc(=S)n(-c2cc(F)ccc2F)c1N	Autofluor counter 19767
C[C@@H]1CCCCO[C@@H](CN(C)C(=O)c2ccccc2)[C@H](C)CN([C@H](C)CO)C(=O)c2cc(NC(=O)Nc3ccc(C(F)(F)F)cc3)ccc2O1	none (no result: Anthrax LF prot, BoNT A protease, BoNT F protease, Autofluor counter)
C1CCC2(CC1)C1=C(CCCC1)Nc1nnnn12	Autofluor counter 24281 (no result: TcdB GH inh)
Cc1c2cnn(CC(=O)NCCCN3CCCCC3C)c(=O)c2c(C)n1Cc1ccccc1 (stereo unspecified)	Autofluor counter 18388
CNC[C@@H]1OCCCC[C@H](C)Oc2ccc(NC(=O)Cc3ccccc3)cc2C(=O)N([C@H](C)CO)C[C@@H]1C	none (no result: Anthrax LF prot, BoNT A protease, BoNT F protease, Autofluor counter)
Cc1c(Cl)cccc1NC(=O)C1Cc2ccccc2CN1C(=O)c1ccccc1 (stereo unspecified)	TcdB GH inh 11
COc1ccc(-c2c(C)nn3c(N4CCN(Cc5ccccc5)CC4)cc(C)nc23)cc1OC	none
Cc1ccc(Nc2nc(Oc3ccc(=O)[nH]n3)nc(N(C)C)n2)cc1	none (no result: TcdB GH inh)
Cc1ccccc1-n1c(SCC(=O)N2CCCCC2)nc(O)cc1=O	none
CC(C)(C)c1ccc(C(=O)Nc2ccc(CN3CCS(=O)(=O)CC3)cc2)cc1	BoNT F protease inconclusive, Autofluor counter inconclusive
Cc1ccc(C)c(NC(=O)CSc2nnc([C@@H](N)Cc3c[nH]c4ccccc34)o2)c1	Autofluor counter 24677 (no result: TcdB GH inh)
COc1ccc(C(=O)N2CCCC(C(=O)N3CCCCCC3)C2)cc1 (stereo unspecified)	Autofluor counter 20377 (no result: TcdB GH inh)
CCOC(=O)N1CCC(NC(=O)CCc2c(C)nc3ncnn3c2C)CC1	BoNT A protease inconclusive, Autofluor counter 22017 (no result: TcdB GH inh)
COc1ccccc1N1CCN(C(=O)C(Cc2ccccc2)NC(=O)C2CCCCC2)CC1 (stereo unspecified)	Autofluor counter 25307 (no result: TcdB GH inh)
CCOC(=O)N1CCC(Nc2ncnc3c2cnn3-c2ccccc2)CC1	BoNT A protease inconclusive, Autofluor counter 26060 (no result: TcdB GH inh)
O=C(N[C@@H]1CC[C@@H](CCn2cc(C3(O)CCCC3)nn2)O[C@H]1CO)c1ccccc1F	none (no result: Anthrax LF prot, BoNT A protease, BoNT F protease, Autofluor counter)
NC(=O)C(c1ccc(Cl)cc1Cl)c1ncc(C(F)(F)F)cc1Cl (stereo unspecified)	BoNT A protease inconclusive, Autofluor counter 19681 (no result: TcdB GH inh)
Cc1ccc(NC(=O)C2OCCc3ccccc32)cc1C (stereo unspecified)	TcdB GH inh 11
Cc1ccc(C(=O)NCc2ccccc2)c(F)c1F	none
COc1ccc(/C=N/OC/C(O)=C(\C#N)c2nc3ccccc3[nH]2)cc1	Autofluor counter 22111 (no result: TcdB GH inh)
C[C@@H]1CN([C@@H](C)CO)C(=O)c2cc(NS(=O)(=O)c3ccc(Cl)cc3)ccc2O[C@@H]1CN(C)Cc1ccc(C(=O)Nc2ccccc2N)cc1	none (no result: Anthrax LF prot, BoNT A protease, BoNT F protease, Autofluor counter)
O=C(C1CCOCC1)N1CC(=O)N2[C@H](CO)[C@H](c3ccc(C#CC4CCCC4)cc3)[C@@H]2C1	none (no result: Anthrax LF prot, BoNT A protease, BoNT F protease, Autofluor counter)
COC(=O)c1ccccc1NC(=O)CN(C)Cc1ccccc1	none
O=C(NCCc1ccccc1)c1cnc(Cl)c(Cl)c1	Anthrax LF prot 35
O=C(NCCCN1CCOCC1)c1ccc(CS(=O)(=O)c2ccc(Br)cc2)o1	none
